# Screening data deposited in PubChem BioAssay by National Center for Advancing Translational Sciences (NCATS).
# IL-2 act: qHTS of IL-2 Activators; activation, % (series mostly up to about 46 µM); AID 652025, 2013; IL-2 activation reporter assay, cell-based qHTS; stimulated with anti-CD3/CD4/CD28 beads; in transgenic mouse T cells; 360,000 compounds, 0.065% hits; in the data active = activation above about 50%; inconclusive = mostly about 30% to 49%; also: 0% is about no effect
#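 First, unstimulated transgenic mouse T cells were exposed to compound for 60 min. Next, anti-CD3/anti-CD4-coated beads with anti-CD28 were added. Finally, after 18 h at 37 degrees C, EGFP and DsRed were imaged.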
# Nrf2 ARE act: qHTS of Nrf2 Activators; AREc32 ARE-luciferase reporter (MCF7-derived line), luminescence, 24 h; Potency, µM (doses to about 46.1 µM), without a hit: at the highest dose activation, usual class: activators; 410,000 compounds, 0.31% hits; AID 624171, 2012; also: potency is read from the fitted curve at half-maximal effect; % of control where 0% means no effect; nearly all actives have a fitted effect of over 65% in size
#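 AREc32 cells carrying an ARE-driven firefly luciferase reporter were seeded at 1000 cells/well in OPTI-MEM with 5% FBS, then exposed to compound for 24 hr at 37 deg C. Luminescence was read with Steady-Glo after 30 min at RT.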
# A549 viability: Nrf2 qHTS screen for inhibitors: counterscreen for cytotoxicity. 390,000 compounds, 0.16% hits. Potency, µM (titrated, usually from 46 µM), inactives show top-dose activity change, negative = cytotoxicity, most hits filed as inhibitors. AID 504648, 2011. A549 ARE-Fluc cells, CellTiter-Fluor viability, 18-24 h; also: potency is read from the fitted curve at half-maximal effect; % is scaled to controls: 0 for no effect and ±100 for the full control effect
#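 A549 ARE_Fluc cells in 5% FBS OPTI-MEM were exposed to compounds in concentration-response for 18-24 h at 37 deg C. Viability was read by CellTiter-Fluor fluorescence (Ex 405/Em 525) after 30 min, before the luciferase read.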
# Nrf2 block: Nrf2 qHTS screen for inhibitors | AID 504444, 2011 | Potency, µM (doses to about 46 µM), without a hit: at the highest dose activity change, negative = inhibition, usual class: inhibitors | A549 ARE-Fluc reporter, luciferase luminescence, 18-24 h | 360,000 compounds, 2.1% hits; also: potency is read from the fitted curve at half-maximal effect; % is scaled to controls: 0 for no effect and ±100 for the full control effect; nearly all actives have a fitted effect of over 60% in size
#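 In this cell-based qHTS, ARE-driven firefly luciferase in A549 cells reports Nrf2 activity; the luminescent signal after BugLite lysis is the measured value, with a prior CellTiter-Fluor read for cell health.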
# Numbers without * were called inactive; ? = inconclusive; · = no result shown; [ ] = remark or other dose. Most compounds without a hit are left out; they make up all but 2.3% or so of the library. Unless noted, calls follow the shape of the dose curve; as a rule, active = well fitted curve in the direction sought with a large enough effect; inconclusive = small, poorly fitted or top-dose-only effect, or another doubt; inactive = no such curve, though single readings can be large; an effect the other way counts as inactive or inconclusive.
SMILES,IL-2 act,Nrf2 ARE act,A549 viability,Nrf2 block
c1ccc2nc3ccccc3nc2c1,0.8,3.8%,?,20.6µM*
O=C1C=CC2C3C(=O)N(c4ccccc4)C(=O)C3C1N2Cc1ccccc1 (configuration not stated),-6.7,?,0.0%,13.1%
CCOc1ccc(CCNC(=O)c2cnc3sc(N4CCCC4)nn3c2=O)cc1,·,-0.5%,-14.9%,11.6µM*
CN(C(=O)CSc1nc2ccc(NC(=O)COc3ccc(Cl)cc3)cc2s1)c1ccccc1,·,2.5%,-18.3%,14.6µM*
O=C(c1cncc(Br)c1)N1CCN(S(=O)(=O)c2ccc3ccccc3c2)CC1,-0.5,2.1%,0.6%,?
Cc1cccc(Cc2cnc(NC(=O)c3ccc4c(c3)CC(c3ccccc3)OC4=O)s2)c1 (configuration not stated),·,-0.4%,-0.8%,?
CCOC(=O)C1(CCc2ccccc2)CCN(Cc2cccc3c2OCO3)CC1,-3.7,-0.7%[9.22 µM],2.3%,?
C=Cc1cc(OC)c2c(c1)c(=O)oc1c2cc(OC)c2c(O)ccc(C3OC(C)C(O)C(C)(O)C3O)c21 (configuration not stated),-7.3,-1.9%,5.17µM*,2.06µM*
COc1ccc2c(c1OC)CN1CCc3cc4c(cc3[C@H]1C2)OCO4,-0.6,4.8%,-1.4%,-18.9%
O=C1C(=O)c2ccccc2-c2ccccc21,-0.7,-2.7%,?,18.4µM*
O=C(NCCc1ccccc1)[C@@H]1CC=C[C@@H]2CCN(Cc3ccc(Cl)c(Cl)c3)C(=O)[C@@H]21,0.0,0.2%,-23.8%,?
CCCCCCn1c(O)c(C=Nc2ccccc2N2CCOCC2)c(=O)[nH]c1=S,58.8*,0.0%,0.4%,11.7%
COc1ccc(-c2nc(NC(=O)Cn3c(=O)oc4ccccc43)sc2C)cc1,-0.6,3.6%,-17.3%,18.4µM*
CC(C)c1oc(=O)cc2c1[C@@H](O)[C@H]1OC(=O)[C@@]3(C)C[C@@H](O)[C@@H](O)[C@@]2(C)C13 (some centres not stated),-0.9,-2.4%,?,18.4µM*
O=[N+]([O-])c1ccc(N(CCO)CCO)c2c1no[n+]2[O-],-1.2,-5.6%,·,·
O=C(O)CSCC(=O)N(Cc1ccccc1)c1nc(-c2ccccc2)c(-c2ccccc2)s1,-2.4,-0.4%,-0.4%,?
Cc1cc(N2CCCCC2)nc2ccc(NC(=O)/C=C/c3ccc(OC(C)C)cc3)cc12,·,0.4%,-9.2%,?
CN(C)c1c([N+](=O)[O-])cc(N2C(=O)C=CC2=O)cc1[N+](=O)[O-],0.0,-0.6%,?,?
CCn1nc(-c2ccccc2)nc2c(=O)n(C)c(=O)nc1-2,-0.6,-1.8%,4.11µM*,2.91µM*
CN(C)c1ccc(/C=C/[N+](=O)[O-])cc1,97.2*,0.5%,0.5%,?
COc1cccc(C(=O)Nc2ccc3nc(SCC(=O)N(C)c4ccccc4)sc3c2)c1,·,0.1%,-18.1%,?
Cc1sc2c(c1C)C(c1ccc(C(C)(C)C)cc1)=NCC(=O)N2CC(=O)Nc1nccs1,-1.2,0.4%,-23.9%,11.6µM*
COc1ccc(Nc2c(-c3cc(Br)ccc3O)nc3ncccn23)cc1OC,·,11.0%,-18.4%,?
Cc1sc2ncnc(SCC(=O)Nc3ccc(S(=O)(=O)N4CCOCC4)cc3)c2c1C,-0.8,3.2%,0.9%,?
Cc1c(P(=S)(c2ccccc2)c2ccccc2)[n+]2ccccc2n1C/C=C/c1ccccc1,-0.8,-3.2%,-18.0%,?
SMILES,IL-2 act,Nrf2 ARE act,A549 viability,Nrf2 block
CN1CCN(c2ccc([N+](=O)[O-])c(N/N=C3\CN4CCC3CC4)c2)CC1,0.8,0.4%,20.6µM*,0.2%
CC(CNC(=O)c1ccc(CSc2nc3ccncc3n2Cc2ccc(F)cc2)cc1)c1ccccc1 (configuration not stated),·,2.7%,-9.0%,23.1µM*
CCOc1ccc(CCNC(=O)c2cc3c(-c4cccc(OC)c4)nn(C)c3s2)cc1OCC,·,-0.8%,-8.2%,18.4µM*
COC1/C=C/C=C(\C)Cc2cc(O)c(Cl)c(c2)N(C)C(=O)CC(OC(=O)C(C)C)C2(C)OC2C(C)C2CC1(O)NC(=O)O2 (configuration not stated),0.5,-1.3%,?,8.2µM*
Cc1nc2c(=O)n(C)c(=O)nc-2n(C)n1,-7.4,-2.8%,1.64µM*,2.31µM*
Cc1sc2c(c1C)C(c1cccs1)=NCC(=O)N2CC(=O)NCc1cccs1,2.9,0.0%,-2.5%,-2.4%
CCOC(=O)C1(CCc2ccccc2)CCN(Cc2csc(C(C)=O)c2)CC1,0.3,16.1%,?,14.6µM*
COC(=O)C1C(=O)C=C(Nc2ccc(F)cc2F)CC1c1ccccc1 (configuration not stated),-1.1,3.2%,4.0%,?
CC[n+]1c(SC)ccc2cc(OC)ccc21,-0.3,-0.3%,?,18.4µM*
COC(=O)C1=C(c2cccc(OCc3ccccc3)c2)C[C@@H]2CC[C@H]1N2C(=O)NCc1ccccc1,-3.0,3.5%,-8.1%,?
C[C@@H]1CC2C3CC=C4C[C@@H](O)CC[C@]4(C)C3CC[C@]2(C)[C@H]1O (some centres not stated),0.4,2.5%,-3.5%,-0.5%
CCc1nn2c(=O)cc(N3CCN(C)CC3)nc2s1,·,·,-2.1%,7.7%
CN(Cc1ccccc1)C(=O)c1ccc(NC(=O)C2CCN(C(=O)OC(C)(C)C)CC2)cc1,-4.2,3.0%,-5.0%,16.4µM*
O=c1[nH]c(O)c(N=Nc2cc([N+](=O)[O-])ccc2O)c(=O)[nH]1,1.4,-0.3%,23.1µM*,-1.4%
COc1ccc(NS(=O)(=O)c2ccc3c(c2)oc(=O)n3C)cc1Cl,-0.6,1.8%,0.1%,14.6µM*
O=[N+]([O-])c1ccc(O)c([N+](=O)[O-])c1,0.3,-0.3%,?,?
CC(C)C[C@H]1CN([C@@H](CC(C)C)CN2CCCC2CN2C(=S)NC[C@@H]2Cc2ccc(O)cc2)C(=S)N1CC1CCCCCC1 (some centres not stated),-0.8,-1.1%,-15.8%,?
CC1CC(C)(O)CC(C(O)CC2CC(=O)NC(=O)C2)C1=O (configuration not stated),-4.8,-0.4%,?,0.581µM*
COC(=O)C1=C(c2cccc(OCc3ccccc3)c2)C[C@@H]2CC[C@H]1N2C(=O)NCc1ccccc1OC,-0.7,3.0%,?,20.6µM*
CN(C)c1ccc(C=C2C(=O)NC(=O)NC2=O)cc1,-0.2,0.0%,-1.4%,-3.3%
CCOc1ccc(Nc2c(S(=O)(=O)c3ccc(C)cc3)cnc3ccc(F)cc23)cc1,·,2.2%,-11.1%,?
CN(Cc1ccccc1)C(=O)CN1CCCC1=O,-0.5,-0.4%,3.2%,-7.1%
CCCOC(=O)c1c(C)oc2c1cc(NS(=O)(=O)c1ccc(OCC)cc1)c1ccccc12,·,2.9%,-2.1%,?
